Screening data from PubChem BioAssay.
Only a selection was taken, and hits are over-represented in it overall.
CBX7 inh = blocks human CBX7 binding to H3K27me3 peptide. O95931. AlphaScreen His6-CBX7 / biotin-H3K27me3 peptide binding; stronger effect = lower value. normalised signal (fraction of DMSO) (test concentration not listed). 66,000 compounds, 1.1% hits; in the data active = normalised signal below about 0.5
Target sequence (O95931 whole entry, looked up): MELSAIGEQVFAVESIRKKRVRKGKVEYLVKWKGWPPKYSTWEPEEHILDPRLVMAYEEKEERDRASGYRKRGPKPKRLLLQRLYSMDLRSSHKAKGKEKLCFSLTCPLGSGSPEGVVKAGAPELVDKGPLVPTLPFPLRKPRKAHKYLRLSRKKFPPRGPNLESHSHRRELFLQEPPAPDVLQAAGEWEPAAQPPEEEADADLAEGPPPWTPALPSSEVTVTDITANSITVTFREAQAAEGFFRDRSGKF
Large screens that a line does not name were inactive; ! = not confirmed by another sample.

CC1CCN(CCCNC(=O)c2cnc(N3CCN(c4ncccn4)CC3)c3ccccc23)CC1	none
COc1ccc(OC)c(NC(=O)c2c(NCc3ccc(OC)c(OC)c3)sc3c2CCC3)c1	none
CN(C(=O)Cc1nc(N)n[nH]1)C1(C(=O)Nc2ccccc2)CCCCC1	CBX7 inh 0.027
COc1ccc(-c2nc(-c3ccccc3)c(-c3cccs3)[nH]2)cc1OC	none
COC(=O)c1c[nH]n2c(NC3CCCCCC3)c(-c3cccc(C)c3)nc12	CBX7 inh 0.44
Cc1ccc(C)c(CSc2nc3ccncc3n2CC(=O)Nc2ccc(C)c(F)c2)c1	none
Cc1ccc(Nc2nc(-c3c(C)nc4sccn34)cs2)c(C)c1	CBX7 inh 0.42!
Cc1ccc(-n2cc(-c3ccc4c(c3)OCO4)nc2SCC(=O)Nc2cc(C)cc(C)c2)cc1	CBX7 inh 0.49
CCOC(=O)C1CCCN(c2c(N3CCN(c4ccc(F)cc4)CC3)c(=O)c2=O)C1 (stereo unspecified)	none
Cc1ccc(-c2nc(CSCC(=O)NCCc3ccccc3)c(C)o2)cc1	none
CC(C)n1c(=N)n(CCOc2ccccc2)c2ccccc21	none
COc1cc(OC)cc(-c2nnc(NC(=O)c3ccc(S(=O)(=O)N4CCC(C)CC4)cc3)o2)c1	none
Cc1ccc2c(c1)c(=O)c(S(=O)(=O)c1ccc(Cl)cc1)cn2CC(=O)Nc1ccc(F)cc1	none
NS(=O)(=O)c1ccc(CNC2CC(=O)N(c3ccccc3F)C2=O)cc1 (stereo unspecified)	none
O=C(Cn1nc(Cc2cccnc2)c2ccccc2c1=O)NCc1ccc(Cl)cc1	none
Cc1oc(-c2cccc(F)c2)nc1CSCC(=O)NC1CCCCC1	none
CCOC(=O)c1cnc2c(C)cc(C)cc2c1Nc1ccc2c(c1)OCCO2	none
CSCC[C@@H](C(=O)Nc1ccc(C)c(F)c1)N1Cc2ccccc2C1=O	none
CCc1ccc2oc(-c3ccc(NC(=O)c4cc(OC)cc(OC)c4)cc3)nc2c1	none
COc1cc(OC)c(NC(=O)c2cc3c(-c4ccc(OC)c(OC)c4)nn(C)c3s2)cc1Cl	none
COc1ccccc1Nc1nc(-c2cc3ccccc3o2)cs1	none
Cc1c(C(=O)NCc2ccc(F)cc2)sc2ncn(CC(=O)N3CC(C)CC(C)C3)c(=O)c12 (stereo unspecified)	none
COc1ccc(CCC(=O)Nc2ccc(-c3noc(-c4cc(Cl)ccc4OC)n3)cc2)cc1	none
COCc1cc(CN2CCC(C)CC2)c(O)c2ncccc12	CBX7 inh 0.0039
Cc1cccc2c1-c1sc(C(=O)N3CCCN(Cc4ccccc4Cl)C3)cc1CO2	none
Cc1cc(C)n2c(Nc3ccccc3C)c(-c3ccccn3)nc2n1	none
COc1cccc(NC(=O)C2CCN(S(=O)(=O)c3cccnc3)CC2)c1	none
CCn1c(COc2cccc3cccnc23)nnc1SCC(=O)OC	none
CCC1=Nc2cc(C(=O)NCCCN(C)Cc3ccccc3)ccc2Sc2ccc(C)cc21	none
COc1ccccc1-c1c(C)nn2c(NCc3ccc(C)cc3)cc(C)nc12	none
COc1ccc(CC(=O)Nc2ccc(-c3noc(COc4ccc(Cl)c(C)c4)n3)cc2)cc1	none
COc1ccc(-c2nc(-c3cccs3)c(-c3cccs3)[nH]2)cc1OC	CBX7 inh 0.446
O=C(O)c1c[nH]c2ccc(S(=O)(=O)NCc3ccccn3)cc2c1=O	CBX7 inh 0.0209
O=C(O)c1cccc(-n2c(/C=C/c3ccc(OC(F)F)cc3)nc3cc(Cl)ccc3c2=O)c1	none
CCOC(=O)c1cnc2ccc(OC)cc2c1Nc1ccc(N(C)C)cc1	CBX7 inh 0.26
CCCCn1c(CNC(=O)c2ccccc2)nc2ccccc21	none
CCOCCOC(=O)c1[nH]c2c(c1C)C(=O)CC(c1cc(OC)ccc1OC)C2 (stereo unspecified)	none
COc1ccc(Nc2nc(-c3sc(NC(C)=O)nc3C)cs2)cc1	none
c1ccc(-c2nc3ccccn3c2Nc2ccc3c(c2)OCCO3)cc1	none
O=C(CN1CCCCCC1)Nc1c2c(nc3c1CCC3)CCCC2	CBX7 inh 0.0744
CCOc1cc(O)c(-c2n[nH]c(C)c2Oc2ccccc2)cc1CC	none
COc1cc(OC)cc(-c2nnc(NC(=O)c3ccc(S(=O)(=O)N4CCOCC4)cc3)o2)c1	none
Cc1ccc(-n2ncc3c(NCc4ccccn4)ncnc32)c(C)c1	CBX7 inh 0.12
Cc1c(C)n(CC(O)CNCc2ccccc2)c2ccccc12 (stereo unspecified)	none
Cc1ncc(CO)c2cc(C(=O)Nc3ccc4c(c3)OCO4)c(=O)oc12	none
CC1CCN(C(=O)c2ccccc2NC(=O)c2cccc(S(=O)(=O)N3CCCCC3)c2)CC1	none
Cc1nc(N)sc1-c1csc(Nc2ncccn2)n1	none
Cc1cc(N2CCC(C(=O)N3C(C)CCCC3C)CC2)n2nc(C)c(-c3ccc(Cl)cc3)c2n1 (stereo unspecified)	none
COC(=O)c1c[nH]n2c(=O)c(Cc3ccccc3F)c(C)nc12	none
COc1ccc(N2CCN(C3CC(=O)N(c4cccc(Cl)c4)C3=O)CC2)cc1 (stereo unspecified)	none
Cc1[nH]nc(-c2ccccc2)c1-c1nc2ccccc2[nH]1	none
CC(C)(C)n1cnc2cc(NCc3ccncc3)ccc21	none
COC(=O)c1c(NC(=O)c2cccc(Cl)c2)sc2c1CCC(C)C2 (stereo unspecified)	none
O=C(c1cc2n(n1)C(C(F)(F)F)CC(c1ccc(F)cc1)N2)N1CCOCC1 (stereo unspecified)	none
O=C1Nc2ccccc2Oc2cc([N+](=O)[O-])cc(Oc3cccc(Cl)c3)c21	CBX7 inh 0.37
Cc1c(Cl)cccc1Nc1nc(-c2cccs2)cs1	none
COc1ccc(C2NC(C(=O)O)Cc3[nH]cnc32)cc1CSc1nc2ccccc2[nH]1 (stereo unspecified)	CBX7 inh 0.5
O=C(NC(c1ccccc1)c1ccccc1)C1CCCN1S(=O)(=O)c1cccc2cccnc12 (stereo unspecified)	none
COc1ccc(NC(=O)C2CCN(S(=O)(=O)c3cccs3)CC2)c(OC)c1	none
CC(=O)c1cccc(Nc2nc(-c3ccccn3)cs2)c1	CBX7 inh 0.38
O=C(COc1ccc(Br)cc1)Nc1ccc(-c2nc3ncccc3o2)cc1	none
CC(C)CN(CC(C)C)S(=O)(=O)c1ccc(C(=O)Nc2nnc(-c3ccc(Cl)s3)o2)cc1	none
COc1cc2c(C(=O)Nc3ccc(F)cc3Cl)cn(C)c(=O)c2cc1OC	none
Cc1cccc(CCNC(=O)c2ccc3c(=O)n4c(nc3c2)CCCCC4)c1	none
CC(C)c1ccc(NC(=O)c2cnc(N3CCN(c4ccccn4)CC3)c3ccccc23)cc1	none
CCCN1CCCc2cc(CN(CCCN3CCOCC3)C(=O)Nc3ccccc3)ccc21	none
Cc1ccc(-n2cc(-c3ccc4c(c3)OCO4)nc2SCC(=O)Nc2ccccc2)cc1	none
Cc1cccc(CN2CCN(CC(=O)NCCc3ccccc3)C2=O)c1	none
Cc1ccccc1-n1c(=O)cc(N2CCN(c3ccccc3F)CC2)[nH]c1=O	none
Oc1c(C(Nc2ccccn2)c2ccccc2)ccc2cccnc12 (stereo unspecified)	CBX7 inh 0.01
CC(C)CN(CC(C)C)S(=O)(=O)c1ccc(C(=O)Nc2nnc(C3CC3)o2)cc1	CBX7 inh 0.00617
CCc1ccc(-n2c(CC)nc3c(cnn3-c3ccc(C)c(C)c3)c2=O)cc1	none
O=C1Nc2ccccc2Oc2cc([N+](=O)[O-])cc(OCCO)c21	none
CCCCC(=O)Nc1c2c(nc3c1CCC3)CCCC2	none
Cc1nnc(NC(=O)c2ccc(S(=O)(=O)N3CC(C)OC(C)C3)cc2)o1 (stereo unspecified)	CBX7 inh 0.0066
CCc1nnc(NC(=O)c2ccc(S(=O)(=O)N3CCCCC3C)cc2)o1 (stereo unspecified)	none
COCc1nnc(NC(=O)c2ccc(S(=O)(=O)N3CCCC(C)C3)cc2)o1 (stereo unspecified)	none
Cc1cccc2nc(-c3cccnc3)c(Nc3ccc(C(C)C)cc3)n12	none
Cc1ccc(-n2cc(-c3ccc4c(c3)OCO4)nc2SCC(=O)Nc2ccc3c(c2)OCO3)cc1	none
Cc1c(C)n(CC(O)CNC2CCCCC2)c2ccccc12 (stereo unspecified)	none
COC(=O)c1c[nH]n2c(NC3CCCCC3)c(-c3ccc(F)cc3)nc12	none
Clc1ccccc1CNc1ccc2nncn2n1	none
